Results reported in the supplement of paper PMC6897291.

Columns and labels:
[1] = tested on: RIVA; experiment: growth inhibition by drug plus 177Lu-lilotomab satetraxetan (1 - RLU/untreated control) (fraction); higher = stronger inhibition; conditions: 177Lu-lilotomab satetraxetan 0.5 ug/ml
Summary of the method: (§1)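 RIVA or U-2932 cells, untreated or pretreated 18 h with a radiolabelled anti-CD37 antibody conjugate (~600 MBq/mg; 0.5 µg/ml RIVA, 1 µg/ml U-2932), were washed and seeded at 3,000 cells/well on plates pre-printed with the Selleck Cambridge Cancer Compound library. Doses were 10/100 nM (RIVA) or 10/1,000 nM (U-2932). RealTime-Glo luminescence was read daily from day 3 after 1 h at 37°C. Growth inhibition is 1 − RLU/mean of 48 untreated no-drug wells per plate.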

[2] = tested on: U-2932; experiment: growth inhibition by drug alone (1 - RLU/untreated control) (fraction); higher = stronger inhibition; conditions: 177Lu-lilotomab satetraxetan 0 ug/ml
Summary of the method: as §1

[3] = tested on: RIVA; experiment: as above; conditions: 177Lu-lilotomab satetraxetan 0 ug/ml
Summary of the method: as §1

[4] = tested on: U-2932; experiment: growth inhibition by drug plus 177Lu-lilotomab satetraxetan (1 - RLU/untreated control) (fraction); higher = stronger inhibition; conditions: 177Lu-lilotomab satetraxetan 1 ug/ml
Summary of the method: as §1

SMILES	growth inhibition by drug plus 177Lu-lilotomab satetraxetan ([1]; 100 nM, time (day): 5)	growth inhibition by drug plus 177Lu-lilotomab satetraxetan ([1]; 100 nM, time (day): 6)	growth inhibition by drug alone ([2]; 10 nM, time (day): 3)	growth inhibition by drug alone ([2]; 10 nM, time (day): 4)	growth inhibition by drug alone ([2]; 10 nM, time (day): 5)	growth inhibition by drug alone ([2]; 10 nM, time (day): 6)	growth inhibition by drug alone ([2]; 1000 nM, time (day): 3)	growth inhibition by drug alone ([2]; 1000 nM, time (day): 4)	growth inhibition by drug alone ([2]; 1000 nM, time (day): 5)	growth inhibition by drug alone ([2]; 1000 nM, time (day): 6)	growth inhibition by drug alone ([3]; 10 nM, time (day): 3)	growth inhibition by drug alone ([3]; 10 nM, time (day): 4)	growth inhibition by drug alone ([3]; 10 nM, time (day): 5)	growth inhibition by drug alone ([3]; 10 nM, time (day): 6)	growth inhibition by drug alone ([3]; 100 nM, time (day): 3)	growth inhibition by drug alone ([3]; 100 nM, time (day): 4)	growth inhibition by drug alone ([3]; 100 nM, time (day): 5)	growth inhibition by drug alone ([3]; 100 nM, time (day): 6)	growth inhibition by drug plus 177Lu-lilotomab satetraxetan ([4]; 10 nM, time (day): 3)	growth inhibition by drug plus 177Lu-lilotomab satetraxetan ([4]; 10 nM, time (day): 4)	growth inhibition by drug plus 177Lu-lilotomab satetraxetan ([4]; 10 nM, time (day): 5)	growth inhibition by drug plus 177Lu-lilotomab satetraxetan ([4]; 10 nM, time (day): 6)	growth inhibition by drug plus 177Lu-lilotomab satetraxetan ([4]; 1000 nM, time (day): 3)	growth inhibition by drug plus 177Lu-lilotomab satetraxetan ([4]; 1000 nM, time (day): 4)	growth inhibition by drug plus 177Lu-lilotomab satetraxetan ([4]; 1000 nM, time (day): 5)	growth inhibition by drug plus 177Lu-lilotomab satetraxetan ([4]; 1000 nM, time (day): 6)	growth inhibition by drug plus 177Lu-lilotomab satetraxetan ([1]; 10 nM, time (day): 3)	growth inhibition by drug plus 177Lu-lilotomab satetraxetan ([1]; 10 nM, time (day): 4)	growth inhibition by drug plus 177Lu-lilotomab satetraxetan ([1]; 10 nM, time (day): 5)	growth inhibition by drug plus 177Lu-lilotomab satetraxetan ([1]; 10 nM, time (day): 6)	growth inhibition by drug plus 177Lu-lilotomab satetraxetan ([1]; 100 nM, time (day): 3)	growth inhibition by drug plus 177Lu-lilotomab satetraxetan ([1]; 100 nM, time (day): 4)
C=C1/C(=C\C=C2/CCC[C@]3(C)[C@@H]([C@H](C)/C=C/[C@H](C)C(C)C)CC[C@@H]23)C[C@@H](O)C[C@@H]1O [Doxercalciferol (Hectorol)]	0.563	0.571																														
Cc1ccc(C(=O)N(CCCN)[C@@H](c2oc3cc(Cl)ccc3c(=O)c2Cc2ccccc2)C(C)C)cc1	0.979	0.981	0.962	0.968	0.974	0.977	0.962	0.97	0.976	0.98	0.945	0.955	0.965	0.967	0.918	0.938	0.95	0.957	0.964	0.974	0.981	0.984	0.968	0.976	0.982	0.985	0.963	0.976	0.981	0.985	0.953	0.973
COc1ccc(-c2ccc3c(N4CCOC[C@@H]4C)nc(N4CCOC[C@@H]4C)nc3n2)cc1CO	0.762	0.744	0.165	0.142	0.0822	0.157	0.896	0.892	0.897	0.909	0.0033	-0.0925	-0.125	-0.292	0.617	0.609	0.575	0.472	0.124	0.14	0.163	0.253	0.899	0.893	0.902	0.923	0.495	0.529	0.545	0.545	0.749	0.763
Cc1c(CCOc2ccc(C(=O)O)cc2)c2cc(Cl)ccc2n1C(c1ccccc1)c1ccccc1	0.419	0.435	0.00805	-0.00114	-0.0847	-0.0955	-0.0489	-0.0693	-0.125	-0.133	-0.14	-0.201	-0.294	-0.473	-0.448	-0.454	-0.564	-0.758	-0.0474	-0.0119	0.00779	0.0213	0.0043	0.0519	0.061	0.147	0.505	0.573	0.594	0.582	0.296	0.41
O=C(CCCCCCC(=O)Nc1cccnc1)NO [Pyroxamide]	0.511	0.509	-0.0932	-0.0929	-0.129	-0.234	0.82	0.79	0.759	0.717	-0.263	-0.352	-0.468	-0.514	-0.333	-0.305	-0.265	-0.306	-0.106	-0.0647	-0.00568	0.0937	0.6	0.542	0.472	0.474	0.358	0.433	0.464	0.49	0.454	0.507
COc1nc(C)cnc1NS(=O)(=O)c1cccnc1-c1ccc(-c2nnco2)cc1 [Zibotentan (ZD4054)]	0.494	0.461	-0.02	-0.0119	-0.0937	-0.23	-0.0348	-0.00699	-0.0784	-0.143	0.00676	-0.0294	-0.0678	-0.248	-0.0338	-0.0394	-0.0583	-0.115	-0.0217	0.0145	0.00284	0.0711	-0.0714	0.0154	-0.0042	-0.0452	0.387	0.514	0.537	0.542	0.388	0.485
C[C@]12CC[C@@H]3c4ccc(O)cc4CC[C@H]3[C@@H]1CC[C@@H]2O [Estradiol]	0.607	0.585	0.0973	0.0727	-0.00691	-0.0255	0.0487	0.0434	-0.00409	-0.0239	0.262	0.163	0.098	-0.022	0.0522	0.0345	-0.0106	-0.0996	0.0604	0.113	0.146	0.26	0.0789	0.106	0.106	0.215	0.509	0.574	0.594	0.601	0.584	0.611
CCN(CC)CCCCNc1ncc2cc(-c3cc(OC)cc(OC)c3)c(NC(=O)NC(C)(C)C)nc2n1	0.445	0.439	-0.118	-0.118	-0.0732	-0.00128	-0.114	-0.0849	-0.071	0.0716	-0.21	-0.246	-0.227	-0.211	-0.356	-0.38	-0.379	-0.398	-0.0428	0.00417	0.0568	0.152	-0.156	-0.0951	-0.0251	0.158	0.539	0.564	0.587	0.597	0.393	0.447
COc1cc2ncnc(Nc3ccc(F)c(Cl)c3)c2cc1OCCCN1CCOCC1 [Gefitinib (Iressa)]	0.503	0.494	0.0523	-0.0185	-0.0608	-0.248	-0.147	-0.0975	-0.157	-0.226	-0.00639	-0.111	-0.168	-0.438	-0.234	-0.33	-0.334	-0.479	-0.0292	-0.0156	-0.0275	0.0384	-0.218	-0.0647	-0.0381	0.0874	0.402	0.522	0.546	0.553	0.408	0.485
C=CC(=O)Nc1cccc(Oc2nc(Nc3ccc(N4CCN(C)CC4)cc3OC)ncc2Cl)c1	0.299	0.321	-0.0921	-0.0614	-0.0383	0.12	0.122	0.0694	0.0278	0.0218	-0.189	-0.196	-0.216	-0.258	-0.151	-0.238	-0.251	-0.328	-0.102	-0.073	-0.0211	0.138	0.163	0.104	0.0972	0.216	0.397	0.494	0.517	0.516	0.215	0.265
Nc1ccn([C@@H]2O[C@H](CO)[C@@H](O)[C@@H]2O)c(=O)n1 [Cytarabine]	0.793	0.81	-0.00637	0.0194	-0.0299	-0.0808	0.484	0.568	0.585	0.6	-0.0997	-0.0678	-0.108	-0.326	-0.231	0.0413	0.0792	0.023	-0.0521	0.00463	-0.0153	-0.0601	0.688	0.801	0.859	0.89	0.51	0.601	0.632	0.644	0.655	0.771
CCc1cc(-c2n[nH]c(C)c2-c2ccc3c(c2)OCCO3)c(O)cc1O	0.473	0.48	0.113	0.047	-0.0381	-0.212	0.0202	-0.0494	-0.116	-0.126	-0.0752	-0.183	-0.489	-0.797	-0.563	-0.433	-0.46	-0.629	0.0102	0.053	0.0491	0.0788	0.0475	0.0422	0.0841	0.183	0.478	0.547	0.565	0.581	0.363	0.462
Cc1c(C(=O)Nc2ccc(N3C[C@@H](C)O[C@@H](C)C3)nc2)cccc1-c1ccc(OC(F)(F)F)cc1 [LDE225 (NVP-LDE225, Erismodegib)]	0.482	0.47	0.0297	0.0258	-0.0417	-0.121	-0.0141	0.0478	0.023	-0.177	-0.0165	-0.00347	-0.0773	-0.419	-0.213	-0.137	-0.143	-0.258	0.00969	0.0196	0.033	0.15	-0.0204	0.153	0.159	0.189	0.366	0.504	0.517	0.547	0.384	0.483
O=C(O)CC[C@H]1CC[C@@](c2cc(F)ccc2F)(S(=O)(=O)c2ccc(Cl)cc2)CC1	0.543	0.556	0.105	0.0715	-0.0926	-0.0883	0.0344	0.041	-0.0603	-0.0323	0.072	0.0162	-0.0366	-0.42	-0.186	-0.2	-0.179	-0.202	0.00844	0.0724	0.123	0.147	0.000893	0.0697	0.0856	0.142	0.613	0.631	0.645	0.643	0.453	0.522
CC[C@@H]1C(=O)N(C)c2cnc(Nc3ccc(C(=O)NC4CCN(C)CC4)cc3OC)nc2N1C1CCCC1	0.969	0.976	0.821	0.844	0.867	0.907	0.953	0.973	0.981	0.984	0.903	0.895	0.9	0.908	0.937	0.955	0.964	0.968	0.814	0.856	0.903	0.941	0.938	0.957	0.97	0.982	0.93	0.959	0.97	0.978	0.918	0.956
